From PubChem BioAssay AID743482 (Broad Institute, 2014)
The source made the active and inactive calls.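 How the source made its calls: active means falling viability signal whose fitted half-maximal concentration is at most twice the highest tested dose; inconclusive means flat fit with a moderate drop, or a poor curve fit; inactive means the rest.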

Assay: cytotoxicity in HepG2 cells, dose response, cytotoxicity control, cell-based, CellTiter-Glo luminescence, dry powder (AID 743482)

| SMILES | outcome |
| --- | --- |
| COc1ccc(S(=O)(=O)N(C)C[C@@H]2OCCCC[C@H](C)Oc3ccc(NS(=O)(=O)c4ccc(Cl)cc4)cc3C(=O)N([C@@H](C)CO)C[C@@H]2C)cc1 | inactive |
| C[C@H](CO)N1C[C@H](C)[C@H](CN(C)C(=O)Nc2ccc3c(c2)OCO3)OCCCC[C@H](C)Oc2ccc(NC(=O)C3CCCCC3)cc2C1=O | inactive |
| C[C@@H]1CN([C@H](C)CO)C(=O)c2cc(NC(=O)C3CCCCC3)ccc2O[C@@H](C)CCCCO[C@@H]1CN(C)C(=O)Nc1cccc2ccccc12 | inactive |
| C[C@@H]1CCCCO[C@H](CN(C)C(=O)Nc2cccc3ccccc23)[C@@H](C)CN([C@H](C)CO)C(=O)c2cc(NC(=O)C3CCCCC3)ccc2O1 | inactive |
| C[C@H](CO)N1C[C@H](C)[C@H](CN(C)C(=O)Nc2ccccc2)OCCCC[C@H](C)Oc2ccc(NC(=O)Nc3ccccc3)cc2C1=O | inactive |
| C[C@@H]1CCCCO[C@@H](CN(C)C(=O)Nc2cccc3ccccc23)[C@H](C)CN([C@@H](C)CO)C(=O)c2cc(NC(=O)C3CCCCC3)ccc2O1 | inactive |
| C[C@@H]1CCCCO[C@H](CN(C)C(=O)Nc2cccc3ccccc23)[C@@H](C)CN([C@@H](C)CO)C(=O)c2cc(NC(=O)C3CCCCC3)ccc2O1 | inactive |
| C[C@H](CO)N1C[C@H](C)[C@H](CN(C)C(=O)Nc2ccc(F)cc2)OCCCC[C@H](C)Oc2ccc(NC(=O)C3CCCCCC3)cc2C1=O | inactive |
| Cc1ccc(NC(=O)N(C)C[C@@H]2OCCCC[C@H](C)Oc3ccc(NC(=O)C4CCCCC4)cc3C(=O)N([C@H](C)CO)C[C@@H]2C)cc1 | inactive |
| C[C@H](CO)N1C[C@H](C)[C@H](CN(C)C(=O)Nc2cccc3ccccc23)OCCCC[C@H](C)Oc2ccc(NC(=O)NC3CCCCC3)cc2C1=O | inactive |
| C[C@H](CO)N1C[C@H](C)[C@H](CN(C)C(=O)Nc2ccc3ccccc3c2)OCCCC[C@H](C)Oc2ccc(NC(=O)C3CCCCC3)cc2C1=O | inactive |
| C[C@@H]1CN([C@@H](C)CO)C(=O)c2cc(NC(=O)C3CCCCC3)ccc2O[C@@H](C)CCCCO[C@@H]1CN(C)C(=O)Nc1cccc2ccccc12 | inactive |
| C[C@H](CO)N1C[C@H](C)[C@H](CN(C)C(=O)Nc2ccc(F)cc2)OCCCC[C@H](C)Oc2ccc(NC(=O)C3CCCCC3)cc2C1=O | inactive |
| C[C@H](CO)N1C[C@H](C)[C@H](CN(C)C(=O)Nc2cccc(F)c2)OCCCC[C@H](C)Oc2ccc(NC(=O)C3CCCCC3)cc2C1=O | inactive |
| C[C@H](CO)N1C[C@H](C)[C@H](CN(C)C(=O)Nc2ccc(F)cc2)OCCCC[C@H](C)Oc2ccc(NC(=O)C3CCC3)cc2C1=O | inactive |
| C[C@H]1CCCCO[C@@H](CN(C)C(=O)Nc2ccc(F)cc2)[C@@H](C)CN([C@@H](C)CO)C(=O)c2cc(NC(=O)C3CCCCC3)ccc2O1 | inactive |
| C[C@H](CO)N1C[C@H](C)[C@H](CN(C)C(=O)Nc2ccc(C(F)(F)F)cc2)OCCCC[C@H](C)Oc2ccc(NC(=O)CCC(F)(F)F)cc2C1=O | inactive |
| COc1ccc(NC(=O)N(C)C[C@@H]2OCCCC[C@H](C)Oc3ccc(NC(=O)NC4CCCCC4)cc3C(=O)N([C@H](C)CO)C[C@@H]2C)cc1 | inactive |
| C[C@H](CO)N1C[C@H](C)[C@H](CN(C)C(=O)Nc2ccc(F)cc2)OCCCC[C@H](C)Oc2ccc(NC(=O)C3CCOCC3)cc2C1=O | inactive |
| C[C@H](CO)N1C[C@H](C)[C@H](CN(C)C(=O)Nc2ccccc2)OCCCC[C@H](C)Oc2ccc(NC(=O)CCC(F)(F)F)cc2C1=O | inactive |
| C[C@H]1CCCCO[C@@H](CN(C)C(=O)Nc2ccc3c(c2)OCO3)[C@@H](C)CN([C@@H](C)CO)C(=O)c2cc(NC(=O)NC3CCCCC3)ccc2O1 | inactive |
| C[C@H](CO)N1C[C@H](C)[C@H](CN(C)C(=O)Nc2ccc(F)cc2)OCCCC[C@H](C)Oc2ccc(NC(=O)C3CCCC3)cc2C1=O | inactive |
| COc1ccc(NC(=O)N(C)C[C@@H]2OCCCC[C@H](C)Oc3ccc(NC(=O)C4CCCCC4)cc3C(=O)N([C@H](C)CO)C[C@@H]2C)cc1 | inactive |
| C[C@@H]1CCCCO[C@H](CN(C)C(=O)Nc2cccc3ccccc23)[C@H](C)CN([C@@H](C)CO)C(=O)c2cc(NC(=O)C3CCCCC3)ccc2O1 | inactive |
| C[C@H](CO)N1C[C@H](C)[C@H](CN(C)C(=O)Nc2ccc(F)cc2)OCCCC[C@H](C)Oc2ccc(NC(=O)Nc3ccc(F)cc3)cc2C1=O | inactive |
| C[C@H](CO)N1C[C@H](C)[C@H](CN(C)C(=O)Nc2cccc3ccccc23)OCCCC[C@H](C)Oc2ccc(NC(=O)C3CCCCC3)cc2C1=O | inactive |
